Results on 29 compounds are retold here after the supplement of paper PMC10042075.

Where “and” joins values, the source holds several entries; their conditions need not be identical. Equal values may be shown once. Where a name gives a salt, the structure may show the parent alone.

The experiment deals with LASCPC-01. The experiment can be described thus: cell viability relative to DMSO control (fraction); higher = less growth inhibition (more viable cells). Conditions: 2 µM; 72 h. A digest of the protocol:
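Cell viability was taken as CellTiter-Glo luminescence from compound-treated wells divided by that from solvent-treated wells. The cells were LASCPC-01 human prostate cancer cells grown in modified HITES medium with 5% fetal bovine serum at 37°C and 5% CO2. They were plated in 384-well format and treated in triplicate with each compound at 2 μM for 72 hours.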
`CNS(=O)(=O)Cc1ccc2[nH]cc(CCN(C)C)c2c1` [Sumatriptan Succinate] had a cell viability of 0.971.
The value for `CN1CCN(c2nc3cc(C(F)(F)F)ccc3n3cccc23)CC1` was 0.521; that for `Cc1ccc(Sc2ccccc2N2CCNCC2)c(C)c1` [Vortioxetine] was 0.666; that for `CC(N)C(=O)OC(C)(C)Cc1ccc(Cl)cc1` (centres undefined) [Alaproclate hydrochloride] was 1.13.
For `CCN(CC)CCOC(=O)c1cc(Cl)c(N)cc1OC` [SDZ-205,557 hydrochloride] the value was 1.06; for `COc1ccc(NS(=O)(=O)c2sc3ccc(Cl)cc3c2C)cc1N1CCNCC1`, 1.09 and 0.772.
The value for `CN(C)C(=O)N[C@H]1CC[C@H](CCN2CCN(c3cccc(Cl)c3Cl)CC2)CC1` [Cariprazine] was 0.892; that for `CN(C)CCCN1c2ccccc2CCc2ccccc21` [Imipramine hydrochloride] was 1.13; that for `O=C1CC2(CCCC2)CC(=O)N1CCCCN1CCN(c2ncccn2)CC1` [Buspirone hydrochloride] was 1.08.
Compound `Cc1ccc(C(=O)Oc2ccc(C(CN(C)C)C3(O)CCCCC3)cc2)cc1` (centres undefined) [Ansofaxine hydrochloride] displayed a cell viability of 0.931.
The value for `Fc1ccc([C@@H]2CCNC[C@H]2COc2ccc3c(c2)OCO3)cc1` [Paroxetine hydrochloride hemihydrate (MW = 374.83)] was 1.09; that for `COc1ccccc1N1CCN(CCN2C(=O)CC3(CCCC3)CC2=O)CC1` was 0.815; that for `CNc1cc(NS(=O)(=O)c2ccc(N)cc2)nc(NC)n1` [Ro 04-6790 dihydrochloride] was 1.03.
For `COc1cc(N)c(Cl)cc1C(=O)OCCN1CCCCC1` the value was 0.718; for `Nc1ccc2c(C(F)(F)F)cc(=O)oc2c1` [7-Amino-4-(trifluoromethyl)coumarin], 0.894; for `COCCCN1CCC(NC(=O)c2cc(Cl)c(N)c3c2OCC3)CC1` [Prucalopride Succinat], 1.1.
For `CC(CN1c2ccccc2Sc2ccccc21)N(C)C` (centres undefined) [Promethazine] the value was 1.11.
For the compound `N#Cc1cc(CN2CCC(Nc3ncnc4sc(Cl)cc34)CC2)ccc1F`, the cell viability amounted to 0.875.
For `Cc1nc2sccn2c(=O)c1CCN1CCC(=C(c2ccc(F)cc2)c2ccc(F)cc2)CC1` [Ritanserin] the value was 0.989; for `CCN1CCN(c2cc(-c3ccc(F)cc3)c3c(n2)CCCCCC3)CC1` [Blonanserin], 0.776.
The value for `NCCCCCNCC12CC3CC(CC(C3)C1)C2` [IEM 1754 dihydrobroMide] was 0.808; that for `CN(C)[C@@H]1CCc2[nH]c3ccc(NC(=O)c4ccc(F)cc4)cc3c2C1` was 0.693; that for `CN1CCCCC1CCN1c2ccccc2Sc2ccc([S+](C)[O-])cc21` (centres undefined) [Mesoridazine Besylate] was 1.07.
For `O=c1ccc2ccc(OCCCCN3CCN(c4cccc5sccc45)CC3)cc2[nH]1` [Brexpiprazole] the value was 1.01.
In turn, `CN(C)CC[C@@H](c1ccc(Cl)cc1)c1ccccn1` [Dexchlorpheniramine Maleate] showed a cell viability of 0.891.
For `O=c1ccccn1CC1(O)CCN(Cc2ccccc2)CC1` the value was 1.05; for `O=c1n(CCCN2CCN(c3cccc(Cl)c3)CC2)nc2ccccn12` [Trazodone hydrochloride], 1.04.
The value for `O=S(=O)(c1ccccc1)c1cnc2c(N3CCNCC3)cccc2c1` was 0.879; that for `CN(C)CCCN1c2ccccc2CCc2ccc(Cl)cc21` [Clomipramine HCl] was 0.826.
